# Data taken from paper PMC12864922, “TDP-43 directly inhibits mRNA accumulation in neurites through modulation of mRNA stability”.
# In all, about 9,900 sequences were measured (“r (bound/input frequency ratio)”: median about 0.7, highest 2% from about 6.5 on). This is one part of a sample in which the highest values are shown more often than they occur.
# B1: ENSMUSG00000043670.83|Diras1 (ssRNA)
# RNA: GGGAGUUCUACAGUCCGACGAUCGCUUCGAUAUCCGCAUGCUAAUCCCAGUCAGGCCCAGAGAGGUUACCUUGCCUCUCCAUCUCUGUCCCUGUGUGCCCAGCCAUGCCCACUGUCCCUGUCCCUCACAUUCUAUCACUGUGACCUCUGGGGAGUGCCCAUUGACCUCAUCUUCCUUCACUAAUAUCUUAUUUCUUUCACCUGAUCCUGUCCUUUCCCCGUGACCUCUGACCUGUGGCCUUCCCUGGGUCCAGAACACCCCUGUCCUCUCCUGUCUGCACACCAGGGUGGAUGGGCCCGAGGGCUCUUGCGGUCGCACUAGUGUGGAAUUCUCGGGUGUCAAGG
# B2: ENSMUSG00000028439.194|Fam219a (ssRNA)
# RNA: GGGAGUUCUACAGUCCGACGAUCGCUUCGAUAUCCGCAUGCUAAGCCUAUCUGUCCAGGGAACCAGAUUGGUGUCCGAGAUGAGGAAAUGGCUGUGGCCUGGGAAAUCAGUGAGAGGCCGCUUGGGAAUGAGAAUGCAGUGGACUGAAAGCACAGCCUGGCCAUCUGGAACCUGGGUUCUGGUCCCAGCCUCGGCAUUCUCCCUGAGCUCCUAAGCAAUUCCCAGGCUUCUCUAGGGCUUCAGUUCUCACAACUGGAAAAUAAAGAGUAGCUGACAUCACCGACAGAGUCUUUUCAUACCAGACUCUUGCGGUCGCACUAGUGUGGAAUUCUCGGGUGUCAAGG
# B3: ENSMUSG00000031028.89|Tub (ssRNA)
# RNA: GGGAGUUCUACAGUCCGACGAUCGCUUCGAUAUCCGCAUGCUAGUACAGGGCACUCAAGCUGUAUGUAGAAAAAGCUCUGGUGGUCAGCAGAAAGCACUCCCACUUCAAAAGGGCCCAUUAGGCCCAAAGGGGGUUAGGAGUGGUAGGGAUAGGUGCGUGGCAGGUCCCUGCUAGGAUUGCAGGGGCCUGGCCAUGUGUAUUAGCUGGAGGCUUAGAAUGCUAGCUCAUUUGUUGCUACAGAUUUGCCCAGUGCUUGCACACGUAAGAACCCAGCUCUCAAGGCCAAAUAUCUGAGUGGAUGGCUCUUGCGGUCGCACUAGUGUGGAAUUCUCGGGUGUCAAGG
# B4: ENSMUSG00000034801.36|Sos2 (ssRNA)
# RNA: GGGAGUUCUACAGUCCGACGAUCGCUUCGAUAUCCGCAUGCUAGCAGAAUUCAAGCCCUCUCUUACCAAAGCUGCCACCAAAGACUUACAAACGGGAGCUUUCCCACCCGCCACUGUAUAGACUGCCUCUGCUGGAAAAUGCAGAAACUCCUCAAUGACCUUGGCCAUAUGUAGUCAUUGACACUGGAAUAGUAUUUGUAAAGGUUUUUAAUUUAUUCAAAAAGACAUAGUAUUUUAGUACUUUUUACAGAAAUGCUACUGAUUAAAUAAGCUCUUAAGAAUUAGUAAACUUGUUGGAUGGCACUCUUGCGGUCGCACUAGUGUGGAAUUCUCGGGUGUCAAGG
# B5: ENSMUSG00000043670.328|Diras1 (ssRNA)
# RNA: GGGAGUUCUACAGUCCGACGAUCGCUUCGAUAUCCGCAUGCUAUAGCCAGCCCAGGGCCCCCACAGCUGCCACCUGCUCCCAAGCCCCGGGAGUGGCUCCUGGCUGGACAGGGGGUCACAGCCCUUUCUCAGGGACACACCCUGAUAGCACAAUCUCUGGGCCACCCCAGGCUUCUCCUGGCUGGCCUUGCCCAUCCUGGGGAGAACCGGGCUGGGUGGCAGGGGAGGCCGGAGCCCACCCUGGCUGCUGGCCAACCUGCCCAGGCAUCUCUGGUGCUGGGGACCCCGCCAGGCCUCGCUUGCCUCUUGCGGUCGCACUAGUGUGGAAUUCUCGGGUGUCAAGG
# B6: ENSMUSG00000043670.180|Diras1 (ssRNA)
# RNA: GGGAGUUCUACAGUCCGACGAUCGCUUCGAUAUCCGCAUGCUACUGCUGCCCUAGGGCUCUGACAGAAUCUGAGCCUCUUUGCUGGUCAUGUGUACUCUGGAGACUGUCCCCCAUGUCUGCCCUGAGUUACGGAGCCCCUGUGGUAUCUGCGAGACUGUCCAGGAGACUUGAGUGGCUCCUGGGCCUGUGUCCCACCCAGAUGAGGGUGACUUAGAAUUCUGUGUUUAUGUGCCUGUGUGUGUGGAUGGGUGUGUGUCUGUCUUGGGAUGGGGUGUUCUUGCACCACUUUGUGUUCUUAGUGACUCUUGCGGUCGCACUAGUGUGGAAUUCUCGGGUGUCAAGG
# B7: ENSMUSG00000043670.182|Diras1 (ssRNA)
# RNA: GGGAGUUCUACAGUCCGACGAUCGCUUCGAUAUCCGCAUGCUAGGCUCUGACAGAAUCUGAGCCUCUUUGCUGGUCAUGUGUACUCUGGAGACUGUCCCCCAUGUCUGCCCUGAGUUACGGAGCCCCUGUGGUAUCUGCGAGACUGUCCAGGAGACUUGAGUGGCUCCUGGGCCUGUGUCCCACCCAGAUGAGGGUGACUUAGAAUUCUGUGUUUAUGUGCCUGUGUGUGUGGAUGGGUGUGUGUCUGUCUUGGGAUGGGGUGUUCUUGCACCACUUUGUGUUCUUAGUGAGACCACAGUGUACUCUUGCGGUCGCACUAGUGUGGAAUUCUCGGGUGUCAAGG
# B8: ENSMUSG00000043670.177|Diras1 (ssRNA)
# RNA: GGGAGUUCUACAGUCCGACGAUCGCUUCGAUAUCCGCAUGCUACGGUGAUAGGACUAGUGGCUGCUGCCCUAGGGCUCUGACAGAAUCUGAGCCUCUUUGCUGGUCAUGUGUACUCUGGAGACUGUCCCCCAUGUCUGCCCUGAGUUACGGAGCCCCUGUGGUAUCUGCGAGACUGUCCAGGAGACUUGAGUGGCUCCUGGGCCUGUGUCCCACCCAGAUGAGGGUGACUUAGAAUUCUGUGUUUAUGUGCCUGUGUGUGUGGAUGGGUGUGUGUCUGUCUUGGGAUGGGGUGUUCUUGCACCCUCUUGCGGUCGCACUAGUGUGGAAUUCUCGGGUGUCAAGG
# B9: ENSMUSG00000043670.175|Diras1 (ssRNA)
# RNA: GGGAGUUCUACAGUCCGACGAUCGCUUCGAUAUCCGCAUGCUAAGUCCCUGUGUGCGGUGAUAGGACUAGUGGCUGCUGCCCUAGGGCUCUGACAGAAUCUGAGCCUCUUUGCUGGUCAUGUGUACUCUGGAGACUGUCCCCCAUGUCUGCCCUGAGUUACGGAGCCCCUGUGGUAUCUGCGAGACUGUCCAGGAGACUUGAGUGGCUCCUGGGCCUGUGUCCCACCCAGAUGAGGGUGACUUAGAAUUCUGUGUUUAUGUGCCUGUGUGUGUGGAUGGGUGUGUGUCUGUCUUGGGAUGGGGCUCUUGCGGUCGCACUAGUGUGGAAUUCUCGGGUGUCAAGG
# B10: ENSMUSG00000043670.181|Diras1 (ssRNA)
# RNA: GGGAGUUCUACAGUCCGACGAUCGCUUCGAUAUCCGCAUGCUACCCUAGGGCUCUGACAGAAUCUGAGCCUCUUUGCUGGUCAUGUGUACUCUGGAGACUGUCCCCCAUGUCUGCCCUGAGUUACGGAGCCCCUGUGGUAUCUGCGAGACUGUCCAGGAGACUUGAGUGGCUCCUGGGCCUGUGUCCCACCCAGAUGAGGGUGACUUAGAAUUCUGUGUUUAUGUGCCUGUGUGUGUGGAUGGGUGUGUGUCUGUCUUGGGAUGGGGUGUUCUUGCACCACUUUGUGUUCUUAGUGAGACCACCUCUUGCGGUCGCACUAGUGUGGAAUUCUCGGGUGUCAAGG
# B11: ENSMUSG00000043670.176|Diras1 (ssRNA)
# RNA: GGGAGUUCUACAGUCCGACGAUCGCUUCGAUAUCCGCAUGCUAUGUGUGCGGUGAUAGGACUAGUGGCUGCUGCCCUAGGGCUCUGACAGAAUCUGAGCCUCUUUGCUGGUCAUGUGUACUCUGGAGACUGUCCCCCAUGUCUGCCCUGAGUUACGGAGCCCCUGUGGUAUCUGCGAGACUGUCCAGGAGACUUGAGUGGCUCCUGGGCCUGUGUCCCACCCAGAUGAGGGUGACUUAGAAUUCUGUGUUUAUGUGCCUGUGUGUGUGGAUGGGUGUGUGUCUGUCUUGGGAUGGGGUGUUCUCUCUUGCGGUCGCACUAGUGUGGAAUUCUCGGGUGUCAAGG
# B12: ENSMUSG00000031028.287|Tub (ssRNA)
# RNA: GGGAGUUCUACAGUCCGACGAUCGCUUCGAUAUCCGCAUGCUAGGCUGGAUUGAUGUAAAUGGAAGUAGUACUUUAAGAAAGCUCUAGAUUUCCCAGGUUGGACACUCGACGAAAGGCACACCUGCUGCAGCAGGUUCUGACACACCUGAGCCAUACAUUGCCAUCAGAGAACCCUCAGCGAGGUAGCCUUUGUUUACAGUCUAGUUUCUAGAGGGCAGUAGGACUUCCAUGCUGGGGCUGGCCUAUCUCCUGAUGAAAGAUUACAGUGCCAUCUCCUUCCCAUAGUUCUGUGUCUGCCCUCCCUCUUGCGGUCGCACUAGUGUGGAAUUCUCGGGUGUCAAGG
# B13: ENSMUSG00000029636.242|Wasf3 (ssRNA)
# RNA: GGGAGUUCUACAGUCCGACGAUCGCUUCGAUAUCCGCAUGCUACAUUGUGUCAGUUGACAGGGAAUGCCUGUGGGAUAAUUAAAAAUGGUUUUUGCUCAUGAGUUUGGGAUGUCACCCAGCCGCCCACAUCGCCUGCUAUGUGUGUGGACGCCUGUCCGCUUGGCCAGCUAUCCUGUAACACCUGCCAGUAGUAGGUUUUCCUCAUGUCACUAUGACAGUGAAAGCCCAUGUGCAAGCCCCUCCCUACGCCCUGCUUUGGCGUGUGUCUGAGUGCUCUGUGCUGCGCCAUGGCCAUCCUGGAGCUCUUGCGGUCGCACUAGUGUGGAAUUCUCGGGUGUCAAGG
# Target: TDP-43 (Homo sapiens, UniProt Q13148 1-414)
# Sequence (Q13148 whole entry): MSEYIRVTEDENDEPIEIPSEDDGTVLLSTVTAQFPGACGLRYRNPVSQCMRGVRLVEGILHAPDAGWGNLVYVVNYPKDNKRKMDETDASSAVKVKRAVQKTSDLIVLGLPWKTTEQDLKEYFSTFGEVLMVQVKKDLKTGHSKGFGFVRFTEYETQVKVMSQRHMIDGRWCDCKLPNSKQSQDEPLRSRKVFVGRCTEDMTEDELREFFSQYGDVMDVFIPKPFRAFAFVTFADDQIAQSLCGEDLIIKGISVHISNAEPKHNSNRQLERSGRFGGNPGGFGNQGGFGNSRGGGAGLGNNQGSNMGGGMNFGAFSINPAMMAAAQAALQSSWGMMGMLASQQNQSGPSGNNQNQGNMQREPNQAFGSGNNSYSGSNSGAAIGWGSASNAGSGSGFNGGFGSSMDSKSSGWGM
# Assay: RNA Bind-n-Seq with designed 260-mer pool; 25 mM Tris-HCl, 150 mM KCl, 3 mM MgCl2, BSA (printed 500 mg/mL), 20 units/mL SUPERase IN; pH not stated; 500 nM RNA pool, 1 h, 4 C; TDP-43 5, 50, 500 nM; high values mean tight binding
# Details: protein: recombinant; tags: SBP (GST cleaved off with PreScission; pGEX-GST-SBP)
# Procedure, shortened: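 Duplicate measurements used two independent batches of recombinant SBP-tagged TDP-43, which was captured on streptavidin beads at 5, 50 or 500 nM. The beads were incubated with 500 nM of an in vitro-transcribed 260-nt 3′ UTR oligo pool for 1 h at 4 °C in 25 mM Tris-HCl, 150 mM KCl, 3 mM MgCl2, BSA and SUPERase IN. After washing, biotin elution, reverse transcription, PCR amplification and sequencing, binding was expressed as R: each oligo's normalized read abundance in the bound sample over its abundance in input.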
row,Binder,binding signal
1,B1,2.21 R (bound/input frequency ratio)
2,B2,0.186 R (bound/input frequency ratio)
3,B3,4.96 R (bound/input frequency ratio)
4,B4,0.12 R (bound/input frequency ratio)
5,B5,0.177 R (bound/input frequency ratio)
6,B6,6.66 R (bound/input frequency ratio)
7,B7,5.77 R (bound/input frequency ratio)
8,B8,6.1 R (bound/input frequency ratio)
9,B9,6.15 R (bound/input frequency ratio)
10,B10,6.26 R (bound/input frequency ratio)
11,B11,6.8 R (bound/input frequency ratio)
12,B12,0.856 R (bound/input frequency ratio)
13,B13,0.663 R (bound/input frequency ratio)
